High-throughput results (PubChem BioAssay)
IkB signaling = suppresses IkB signaling in ABC-DLBCL reporter cells; ABC-DLBCL IkBa-CBG/CBR dual luciferase ratio, 4 h; response scale: scaled: untreated 0%, proteasome inhibitor 100%; 110,000 tested, 0.04% active; Potency, µM (doses to about 57.1 µM), for inactives: at the top dose IkBa stabilization activation; active means well fitted curve in the direction sought with a large enough effect in the signal ratio, not every such curve was filed as active; inconclusive means small, poorly fitted or top-dose-only effect, or a change in a side signal; the % refers to the signal ratio;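 further: the direction sought is a rising ratio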
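Curves were fitted separately to fusion (green), unfused (red) and ratio luminescence, then classed by r2, magnitude and activity. Cells: OCI-Ly3, 4 h compound plus doxycycline at 37C; 10 uM MG-132 defined full response.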
Hsp90 Hop PPI = changes Hsp90-Hop TPR2A binding signal, up or down; AlphaScreen TPR2A-His6 binding biotin-Hsp90 C-terminal peptide; Potency, µM (top dose mostly 57 µM), for the others: top-dose activity change, negative = inhibition; 71,000 tested, 0.44% active; AID 595; active means well fitted curve in either direction with a large enough effect; inconclusive means small, poorly fitted or top-dose-only effect, or another doubt; further: on the % scale 0 is the no-effect control and ±100 the full control effect
ALOX15 inhib = blocks human 15-lipoxygenase activity; P16050; purified 15hLO-1, xylenol orange hydroperoxide absorbance; Potency, µM (top dose mostly 57.1 µM), for the others: top-dose activity change, negative = inhibition, hits mostly inhibitors; 74,000 tested, 1.4% active; AID 887; further: on the % scale 0 is the no-effect control and ±100 the full control effect; nearly all actives have a fitted effect of over 55% in size
Target sequence (P16050 whole entry, looked up): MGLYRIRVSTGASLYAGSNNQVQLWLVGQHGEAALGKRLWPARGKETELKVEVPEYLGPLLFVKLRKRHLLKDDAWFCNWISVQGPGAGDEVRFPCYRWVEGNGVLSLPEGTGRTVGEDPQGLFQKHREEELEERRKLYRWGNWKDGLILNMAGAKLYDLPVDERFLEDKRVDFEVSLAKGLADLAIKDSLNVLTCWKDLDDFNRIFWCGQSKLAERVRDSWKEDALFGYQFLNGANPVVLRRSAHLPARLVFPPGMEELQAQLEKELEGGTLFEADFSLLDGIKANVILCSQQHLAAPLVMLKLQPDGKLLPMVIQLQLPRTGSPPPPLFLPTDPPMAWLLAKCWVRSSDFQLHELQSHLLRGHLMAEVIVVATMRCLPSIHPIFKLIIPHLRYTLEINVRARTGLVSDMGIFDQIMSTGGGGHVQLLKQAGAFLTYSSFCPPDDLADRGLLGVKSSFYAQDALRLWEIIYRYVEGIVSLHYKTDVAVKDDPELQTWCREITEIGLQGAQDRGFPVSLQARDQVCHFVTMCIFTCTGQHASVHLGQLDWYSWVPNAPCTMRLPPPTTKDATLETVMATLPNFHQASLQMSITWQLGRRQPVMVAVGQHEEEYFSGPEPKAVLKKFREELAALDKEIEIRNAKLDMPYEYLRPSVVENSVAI
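Hydroperoxide formed from arachidonic acid (50 uM) by purified human 15hLO-1 (40 nM) oxidizes ferrous iron, and the ferric-xylenol orange complex is read at 573 versus 405 nm. Compounds were preincubated 15 min; reaction ran 6 min at room temperature.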
CRE-bla Fsk = alters forskolin-stimulated CRE reporter signaling in CHO cells. CHO CRE-bla reporter (cAMP response element driving beta-lactamase), forskolin EC10, beta-lactamase ratio. Potency, µM (titrated, usually from 38.2 µM), for the others: at the top dose activity change, negative = inhibition, actives largely listed as activators. 71,000 tested, 2.5% active. AID 662; active means well fitted activation curve with a large enough effect in the signal ratio, with a control signal flat, not every such curve was filed as active; inconclusive means small, poorly fitted or top-dose-only effect, or effect the other way, or a change in a side signal; the % refers to the signal ratio; further: % of control where 0% means no effect
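Beta-lactamase reporter under a cAMP responsive element in CHO cells; compounds tested in titration series against EC10 NKH 477, 3 h at 37 °C. Read-out: CCF4 FRET ratio 460nm/530nm (excitation 405nm) giving %Activity, fitted to AC50.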
Tau filament bind = tau filament binding; P10636; recombinant tau filaments, thioflavin S fluorescence, 15 h; filaments grown with octadecylsulfate alongside compound; Potency, µM (highest dose often 57.1 µM), for the others: at the top dose activity change, negative = inhibition; 71,000 tested, 2% active;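 further: on the % scale 0 is the no-effect control and ±100 the full control effect; actives lower thioflavin S fluorescence by blocking filaments or displacing dye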
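Assay mix: 1 uM His-tagged tau, 30 uM sodium octadecylsulfate, thioflavine S dye in HEPES/NaCl/DTT buffer. Compound is added prior to the inducer. Fluorescence after 15 h at 37 C.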
Active calls of the source: *; i = inactive; ? = inconclusive; nt = no result shown; ! = a repeat was not active; [ ] = dose if it differs, or a comment. Most compounds without a hit are left out; they make up all but 3.6% or so of the library. Unless noted, the call rests on the fitted dose curve; in most records, active means well fitted curve in the direction sought with a large enough effect; inconclusive means small, poorly fitted or top-dose-only effect, or another doubt; inactive means no such curve, though single readings can be large; an effect the other way counts as inactive or inconclusive. Potency means the concentration at half of the fitted maximal effect.

SMILES	IkB signaling	Hsp90 Hop PPI	ALOX15 inhib	CRE-bla Fsk	Tau filament bind
O=C(/C=C/Nc1ccc(F)c(Cl)c1)c1ccco1	?	-10%	25µM*	0%	-10%
Cc1cc(NCCOCCO)n2ncc(-c3ccc(Cl)cc3)c2n1	1%	7%	-17%	7.9µM*	1%
C=CCSc1nnc2nc3c(nn12)c1cc(C)ccc1n3CC=C	1%	-18%	-14%	?	6.3µM*
COc1ccc2[nH]cc(CCNc3ccnc(-c4ccc5c(c4)OCO5)n3)c2c1	5%[11.4 µM]	?	?	17%	?
N.N.O=C(O)C1(C(=O)O)CCC1.[Pt]	7%	?	0.63µM*	-6%	1%
C(=N\n1cnnc1)/c1ccc2ncccc2c1	-1%	-2%	11%	-2%	13µM*
CC1=CC(C)(C)N2C(=O)C3(N=C(N)NC(Nc4ccccc4)=N3)c3cc(C)cc1c32 (stereo unspecified)	2%	-12%	25µM*	-13%	142%
CCOC(=O)c1ccccc1NC(=O)Cn1c(-c2nonc2N)nc2ccccc21	7%	-4%	0%	2µM*	288%
CC1CCN(S(=O)(=O)c2ccc3c(ccc(=O)n3CC(=O)Nc3cccc(F)c3)c2)CC1	1%	nt	nt	nt	nt
COc1ccc(NC(=O)c2oc3ccccc3c2NC(=O)C2CC2)cc1	3%	1%	?	-3%	i
COC(=O)c1ccc(NC(=O)CCn2c(=O)oc3ccccc32)cc1	-1%	1%	-12%	-11%	-11%
Oc1ccccc1-c1nc(N2CCN(Cc3ccccc3)CC2)c2ccccc2n1	-5%	0%	5%	-3%	-5%
NC1(C(=O)O)CCC1	0%	-3%	-28%[25.6 µM]	-6%	?
COc1ccc(-c2coc3cc(O)ccc3c2=O)c(O)c1O	nt	nt	13µM*	nt	nt
CC(C)c1ccc2c(c1)CC[C@@H]1[C@@](C)(CN)CCC[C@@]21C	?	2%	nt	?	32µM*
O=C(O)C1Nc2c(O)cccc2C2C=CCC12 (stereo unspecified)	?	25µM*	?	?	13µM*
O=C1c2ccc(O)c(O)c2C(=O)c2c(O)ccc(O)c21	nt	nt	0.25µM*	nt	nt
COc1ccc(-n2c(=O)c(-c3cccs3)nc3cncnc32)cc1	1%[11.4 µM]	-5%	-2%	3.2µM*	8%
C=CCn1c(/N=C/c2ccc(N(C)C)cc2)nc2ccccc21	-1%	-8%	5%	6%	-1%
O=C(O)c1ccc(Cl)cc1Cl	0%	0%	-4%	-6%	1%
COc1ccccc1N1CCN(C(=O)c2cc3c(=O)n(C)c4ccccc4c3n2C)CC1	-1%	-3%[2.3 µM]	0%	2µM*	30%
CCC(CC)C(=O)NCCc1ccc(OC)c(OC)c1	-3%	0%	15%	2%	7%
CCCCCn1c(=O)[nH]c2cc(C(=O)NCc3ccc(F)cc3)ccc2c1=O	2%	nt	nt	nt	nt
COc1c2occc2c(OC)c2c(=O)cc(C)oc12	-2%[25.6 µM]	-3%[26 µM]	-3%	7.9µM*	3%[25.6 µM]
O=C(c1cc(-c2ccccc2O)on1)N1CCc2ccccc2C1	?	2%	-26%	2%	171%
SMILES	IkB signaling	Hsp90 Hop PPI	ALOX15 inhib	CRE-bla Fsk	Tau filament bind
CC1Cc2ccccc2N1Cc1nc2scc(-c3cccs3)c2c(=O)[nH]1 (stereo unspecified)	2%	-5%	-20%	?	13µM*
CC(=O)NCCNc1ncnc2ccc(-c3ccoc3)cc12	-1%[11.4 µM]	-6%	-1%	-12%	2%
Cc1ccc(N2CC(C(=O)NCc3nnnn3-c3ccc(C)c(C)c3)CC2=O)cc1C (stereo unspecified)	0%	nt	nt	nt	nt
Oc1c(C(Nc2ccccn2)c2ccccn2)ccc2cccnc12 (stereo unspecified)	?	3.2µM*	28%	?	-18%
Cc1ccc(-n2c(=O)c3c4c(sc3n(CC(=O)Nc3ccccc3C)c2=O)CCCCC4)cc1C	-1%	nt	nt	nt	nt
COc1ccc(C(=O)[C@H]2[C@H]3[C@@H](C(=O)[C@@H]4OC[C@H]3O4)[C@H]3C=Cc4ccccc4N32)c(OC)c1	1%[11.4 µM]	?	nt	-21%	-18%
CN1CCN(c2nc(-c3cccnc3)nc3ccccc23)CC1	3%	-4%	2%	10µM*!	22%
O=C1c2ccccc2C(=O)C1c1ccc2ccccc2n1	?	?	-21%	7%	0.63µM*
CCOC(=O)N1CCN(c2c(F)cc3[nH]c(=S)[nH]c3c2Br)CC1	?	0%	?	?	16µM*
CCOc1ccc(NC(=O)c2sc3nc4c(cc3c2N)CCCCCC4)cc1	-1%	nt	nt	nt	nt
C=CCn1c(SCn2nnc3ccccc3c2=O)nc2scc(-c3cccs3)c2c1=O	1%	-2%	-18%	2µM*	-11%
COc1ccccc1NC(=O)N(Cc1ccco1)Cc1cc2cc(C)cc(C)c2[nH]c1=O	?	-12%	10µM*	3%	61%
N#CCSc1nc2scc(-c3cccs3)c2c(=O)n1CCc1ccccc1	2%	1%	-15%	2.5µM*	79%
COc1cccc(Cn2c(=O)c(-c3cccc(C#N)c3)nc3cnc(N4CCN(C)CC4)nc32)c1	0%[11.4 µM]	-1%	-7%	?	3.2µM*
COC(=O)c1ccc(CSc2nc(C(F)(F)F)c3c(c2C#N)CCC3)o1	?	3%	20µM*	?	?
COCCCn1c(=N)c(C(=O)NCc2ccc3c(c2)OCO3)cc2c(=O)n3ccccc3nc21	-1%	-19%	-22%	?	10µM*
CCc1ccc(NC(=O)c2nc3nc(C)cc(C(F)F)n3n2)cc1	-1%	nt	nt	nt	nt
O=C(CN1C(=O)COc2ccc(Cl)cc21)Nc1cccc(C(=O)O)c1	-1%	nt	nt	nt	nt
COc1ccc(C(=O)Nc2ccc(N(C)Cc3ccccc3)c(C(=O)O)c2)cc1	-1%	nt	nt	nt	nt
CC(=O)C1=C(C)NC(SCC(=O)c2cc(Cl)ccc2Cl)=C(C#N)C1c1ccco1 (stereo unspecified)	?	7%	4µM*	?	92%
CCOc1ccc(Nc2oc(-c3cccs3)nc2C#N)cc1	2%	-18%	-19%	13µM*	-1%
Cc1c(C)n(C)c2ccc(C(=O)NCc3cccs3)cc12	?	-6%[2.3 µM]	10µM*	8%	23%
CN(C)c1ncc2nc(-c3cc(F)cc(F)c3)c(=O)n(C3CC3)c2n1	1%[11.4 µM]	-1%	-3%	?	8%
CN(Cc1ccco1)c1ncncc1-c1cccc(NS(C)(=O)=O)c1	2%[11.4 µM]	-3%	?	-4%	9%
Cc1ccc(NC(=O)CSCC(N)=O)cc1C	20%	?	6.3µM*	?	3.2µM*
